Among all 140,000 compounds or so, about 4,300 (3.1%) were called active. Inconclusive results (about 21%) are left out. The sample holds actives, similar compounds and a random draw of the others, so the mix is not that of the screen. Values without a mark were called inactive.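 Rule for the calls: active = readout at or below -70, meaning at least 70% loss of cells showing the perinucleolar compartment, a nuclear body marking cancer cells; inconclusive = readout between -30 and a set limit; inactive = the rest.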

This assay is described as follows: High Content Assay for Compounds that inhibit the Assembly of the Perinucleolar Compartment.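 Note: plate controls were DMSO wells for no effect and camptothecin positive control wells for full effect.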 The following applies: PC3M PTB-GFP, PNC prevalence imaging, 16 h; at 10 µM; hits give low values. The method, boiled down:
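Compounds are pinned in duplicate onto adhered PC3M cells stably expressing GFP-tagged PTB and incubated 16 h at 37 C. Cells are then fixed, nuclei stained with Hoechst, and PNC-positive cells counted.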
For `O=C(COc1ccc2oc3c(c2c1)CCCC3)Nc1ccccn1`, the activity change (PNC), negative = inhibition is -26.2%.
Regarding `Cc1ccc(N=C2NC(=O)c3cccc([N+](=O)[O-])c32)cc1`, the activity change (PNC), negative = inhibition was 43.8%.
For `COC(=O)c1ccc(NCC(=O)c2ccccc2)cc1`, the activity change (PNC), negative = inhibition is -26.4%.
On to `Cc1ccc(C)c2[nH]c(=O)c(CCNC(=O)c3cccs3)cc12`, for which the activity change (PNC), negative = inhibition is 36.1%.
As for `O=C(N/N=C/c1ccccn1)C12CC3CC(CC(C3)C1)C2`, the activity change (PNC), negative = inhibition was -19.1%.
For `O=C(Nc1ccc2c(c1)OCO2)c1ccc(N2C(=O)c3ccccc3C2=O)cc1` the value was -11%.
Consider `COc1ccc(C(=O)Nc2ccc(S(=O)(=O)NC(C)C)cc2)cc1`, for which the activity change (PNC), negative = inhibition was -112% (active).
Regarding `CC(C)N1C(=O)N(c2ccccc2)C(C)(O)CC1(C)C` (configuration not stated), the activity change (PNC), negative = inhibition was -24.7%.
For the compound `COCCn1c(C)cc(C(=O)CSc2ncnc3sc4c(c23)CCC4)c1C`, the activity change (PNC), negative = inhibition was -100% (active).
`CCc1ccc(-c2cc(C(=O)NN3CCN(C)CC3)c3ccccc3n2)cc1`: the activity change (PNC), negative = inhibition was -5.44%.
For `Cc1ccc(C(=O)OCC(=O)NCc2ccc3c(c2)OCO3)s1`, the activity change (PNC), negative = inhibition is -9.27%.
With `CN(c1ccc(C(=O)N2CCc3ccccc3C2)cc1)S(C)(=O)=O`, the activity change (PNC), negative = inhibition was -100% (active).
As for `CCOc1ccccc1Nc1nnc(SCc2ccc(C(=O)OC)o2)s1`, the activity change (PNC), negative = inhibition was 30.2%.
For the compound `O=C(COc1ccccc1)NCc1ccc2c(c1)OCO2`, the activity change (PNC), negative = inhibition is 24%.
With `CC1CN(S(=O)(=O)c2ccccc2)C(C)CN1S(=O)(=O)c1ccccc1` (configuration not stated), the activity change (PNC), negative = inhibition was -100% (active).
Take `c1ccc2[nH]c(NCCN3CCOCC3)nc2c1`: the activity change (PNC), negative = inhibition is -1.68%.
Regarding `O=C(CNCc1ccc(F)cc1)Nc1ccccc1-c1ccccc1`, the activity change (PNC), negative = inhibition is 23.9%.
Consider `Cc1ccccc1-c1nnn(CC(=O)c2ccc(S(=O)(=O)N3CCCC3)cc2)n1`, for which the activity change (PNC), negative = inhibition was -100% (active).
For `CCC(CC)C(=O)N1CCN(c2cccc(C)c2C)CC1` the value was -15.3%; for `COc1ccc(C(=O)COC(=O)COc2ccc(C)c(C)c2)cc1`, -83.5% (active); for `Cc1onc(-c2ccccc2)c1C(=O)NNC(=S)NC(=O)c1ccc(F)cc1`, 19.1%.
For `COc1ccc(C(CC(=O)c2ccccc2)S(=O)(=O)c2ccccc2)cc1` (configuration not stated), the activity change (PNC), negative = inhibition is 10.3%.
Regarding `COCC(C)n1c(SCc2ccc(C(=O)OC)o2)nc2ccccc2c1=O` (configuration not stated), the activity change (PNC), negative = inhibition was 1.64%.
The figure for `COC1=CCC2([N+](=O)[O-])CN(CC(=O)O)CC1([N+](=O)[O-])C2` (configuration not stated) is 6.59%.
As to `Cc1ccc(C)c(S(=O)(=O)n2cnc3ccccc32)c1`, the activity change (PNC), negative = inhibition was -9%.
On to `O=C(Nc1ccccc1Cc1ccccc1)c1ccc2c(c1)SC1=NS(=O)(=O)CCN12`, for which the activity change (PNC), negative = inhibition was 18.7%.
`COC(=O)c1ccccc1NC(=O)CSc1ccccn1`: the activity change (PNC), negative = inhibition was 6.08%.
For the compound `CC(=O)Nc1ccc(S(=O)(=O)NC(C)C(=O)OCC(=O)NC2CCCC2)cc1` (configuration not stated), the activity change (PNC), negative = inhibition is 5.59%.
For the compound `O=C(O)c1ccc(NC(=O)c2cccs2)cc1`, the activity change (PNC), negative = inhibition is -100% (active).
For the compound `Cn1nnnc1SCC(=O)N1CCN(Cc2ccccc2)CC1`, the activity change (PNC), negative = inhibition was 29.1%.
`O=C(NN1C(=O)C2C3C=CC(O3)C2C1=O)c1ccncc1` (configuration not stated): the activity change (PNC), negative = inhibition is 36%.
On to `O=C(CSCc1ccc(Cl)cc1)N1CCN(Cc2ccc3c(c2)OCO3)CC1`, for which the activity change (PNC), negative = inhibition was -86.5% (active).
For `O=C(Nc1ccccc1F)c1ccccc1-c1ccc(C(F)(F)F)cc1` the value was 16.7%.
For `Cc1ccc(S(=O)(=O)N(CC(=O)Nc2cccc([N+](=O)[O-])c2)Cc2ccc(Cl)cc2)cc1` the value was 34.5%; for `COc1ccc(C(=O)NC2(C(F)(F)F)NC(=O)N(CCCc3ccccc3)C2=O)c(OC)c1OC` (configuration not stated), -8.14%; for `Cc1cc(C(=O)COC(=O)c2cccs2)c(C)n1-c1c(C)n(C)n(-c2ccccc2)c1=O`, -127% (active).
Regarding `CCCCn1c(O)c(N=NC(=O)Cn2c(C(F)(F)F)nc3ccccc32)c2ccccc21`, the activity change (PNC), negative = inhibition is -20%.
For the compound `COc1cc(/C=C2\SC(=S)N(Nc3ncc(C(F)(F)F)cc3Cl)C2=O)cc(OC)c1OC`, the activity change (PNC), negative = inhibition is 7.84%.
In the case of `Cc1cc(C)c(C#N)c(SCC(=O)NN2CC(=O)N(c3ccccc3F)CC2=O)n1`, the activity change (PNC), negative = inhibition is 43.3%.
For `O=C1CCCc2nn(-c3ccccc3)nc21`, the activity change (PNC), negative = inhibition was -100% (active).
Take `Nc1nc(SCC(=O)NNc2c(Cl)cc(Cl)cc2Cl)n[nH]1`: the activity change (PNC), negative = inhibition is 21.1%.
On to `COc1ccc(-c2cc(C(F)(F)F)n3nc(C(=O)N4CCOCC4)c(Cl)c3n2)cc1`, for which the activity change (PNC), negative = inhibition was -106% (active).
For `COc1ccc(NC(C(=O)Nc2cccc(C(C)=O)c2)c2ccccc2)cc1` (configuration not stated) the value was 18.3%.
The figure for `CCCc1cc(=O)[nH]c(SCC(=O)N2CCN(S(=O)(=O)c3ccc(C)cc3C)CC2)n1` is -20%; for `O=C(N/N=C/c1cc([N+](=O)[O-])ccc1O)/C(=C\c1cccs1)NC(=O)c1ccccc1` it is 25.3%; for `Cc1ccc(N(CC(=O)Nc2cccc(N(C)S(C)(=O)=O)c2)S(C)(=O)=O)cc1` it is 24.2%.
Regarding `Cc1cccc(C)c1NC(=O)C(c1ccccc1)N1CC(=O)Nc2ccccc21` (configuration not stated), the activity change (PNC), negative = inhibition is 43.2%.
For `CCn1c(COc2cccc(OC)c2)nnc1SCC(=O)N1CCOCC1` the value was -11.5%.
Turning to `CN(c1ccccc1)S(=O)(=O)c1ccc(Cl)c(C(=O)NCCc2c[nH]c3ccccc23)c1`, the activity change (PNC), negative = inhibition was -83.7% (active).
The figure for `CCCCC(CC(C)O)c1n[nH]c(=S)n1-c1ccccc1` (configuration not stated) is 4.51%.
For `COc1cc(/C=N\NC(=O)c2nonc2N)c(OC)cc1Br`, the activity change (PNC), negative = inhibition was 16.4%.
Regarding `Cc1nc2sc(C(=O)c3ccccc3)c(N)c2c2c1CCCC2`, the activity change (PNC), negative = inhibition was 7.19%.
Turning to `Cc1nc(SCc2ccc(F)cc2)c([N+](=O)[O-])[nH]1`, the activity change (PNC), negative = inhibition is 17.5%.
For `COC(=O)c1cn(-c2ccccc2)nc1-c1cccnc1`, the activity change (PNC), negative = inhibition was -22.9%.
On to `CCN(CC(=O)NC1CCS(=O)(=O)C1)S(=O)(=O)c1ccccc1` (configuration not stated), for which the activity change (PNC), negative = inhibition was -23.3%.
As to `CCCCN1C(=O)CCC(C(=O)O)C1c1ccc(OC)cc1` (configuration not stated), the activity change (PNC), negative = inhibition is 36.8%.
With `Cc1ccc(N2CCN(c3ccc(C)cc3)C2c2ccccn2)cc1`, the activity change (PNC), negative = inhibition is -81.6% (active).
In the case of `O=C(CNS(=O)(=O)c1ccccc1)NCC(=O)OCc1ccccc1F`, the activity change (PNC), negative = inhibition is 26%.
On to `Cc1ccc(NC(=S)NC(=O)c2ccc(-c3ccccc3)cc2)c(C)c1`, for which the activity change (PNC), negative = inhibition was 6.22%.
The figure for `COc1ccc(/C=N/Nc2nc3ccccc3c(=O)[nH]2)cc1` is 25.5%; for `CC(NC(=O)C(=O)NN=C1CCC(C(C)(C)C)CC1)c1ccccc1` (configuration not stated) it is -5.42%.
As to `O=C(CCc1ccc(S(=O)(=O)N2CCOCC2)cc1)NN=C1CCCCCCC1`, the activity change (PNC), negative = inhibition is -25.6%.
